Experimental data reported in the supplement of paper PMC10849652.
The full data set covers some 8,800 targets. This sample favours those with a hit. About 0.5% of all pairs of compound and target were hits.

UniProt Q13309, sequence (Q13309 whole entry, looked up): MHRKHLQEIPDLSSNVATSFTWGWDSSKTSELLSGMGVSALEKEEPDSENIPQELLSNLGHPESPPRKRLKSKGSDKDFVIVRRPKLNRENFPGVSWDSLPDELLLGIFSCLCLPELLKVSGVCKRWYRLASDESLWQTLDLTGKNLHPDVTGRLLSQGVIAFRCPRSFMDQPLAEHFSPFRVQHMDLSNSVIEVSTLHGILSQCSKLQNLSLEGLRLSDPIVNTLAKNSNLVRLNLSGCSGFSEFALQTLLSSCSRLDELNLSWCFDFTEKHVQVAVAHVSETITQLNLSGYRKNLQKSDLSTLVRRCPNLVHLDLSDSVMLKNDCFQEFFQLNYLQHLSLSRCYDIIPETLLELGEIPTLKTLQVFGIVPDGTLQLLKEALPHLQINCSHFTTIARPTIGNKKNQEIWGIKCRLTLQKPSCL
UniProt Q8IVJ1, sequence (Q8IVJ1 whole entry, looked up): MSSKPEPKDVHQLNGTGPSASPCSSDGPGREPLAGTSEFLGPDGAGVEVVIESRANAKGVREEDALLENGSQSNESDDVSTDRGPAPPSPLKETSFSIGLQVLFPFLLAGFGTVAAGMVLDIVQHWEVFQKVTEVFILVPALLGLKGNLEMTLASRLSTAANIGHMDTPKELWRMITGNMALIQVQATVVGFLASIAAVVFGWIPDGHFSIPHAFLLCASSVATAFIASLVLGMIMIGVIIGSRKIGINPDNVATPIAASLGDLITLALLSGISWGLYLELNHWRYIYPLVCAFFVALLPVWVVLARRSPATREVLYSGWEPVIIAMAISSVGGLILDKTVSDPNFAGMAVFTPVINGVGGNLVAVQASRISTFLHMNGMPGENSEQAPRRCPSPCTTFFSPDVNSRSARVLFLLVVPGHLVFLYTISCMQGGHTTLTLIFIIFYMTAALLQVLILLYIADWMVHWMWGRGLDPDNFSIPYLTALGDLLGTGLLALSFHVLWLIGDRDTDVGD
UniProt Q15544, sequence (Q15544 whole entry, looked up): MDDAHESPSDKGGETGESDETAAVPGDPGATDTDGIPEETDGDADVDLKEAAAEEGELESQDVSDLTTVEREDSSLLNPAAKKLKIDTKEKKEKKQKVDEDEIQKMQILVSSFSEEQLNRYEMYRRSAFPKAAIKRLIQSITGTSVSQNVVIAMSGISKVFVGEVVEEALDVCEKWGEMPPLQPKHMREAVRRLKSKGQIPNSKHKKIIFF
UniProt O95793, sequence (O95793 whole entry, looked up): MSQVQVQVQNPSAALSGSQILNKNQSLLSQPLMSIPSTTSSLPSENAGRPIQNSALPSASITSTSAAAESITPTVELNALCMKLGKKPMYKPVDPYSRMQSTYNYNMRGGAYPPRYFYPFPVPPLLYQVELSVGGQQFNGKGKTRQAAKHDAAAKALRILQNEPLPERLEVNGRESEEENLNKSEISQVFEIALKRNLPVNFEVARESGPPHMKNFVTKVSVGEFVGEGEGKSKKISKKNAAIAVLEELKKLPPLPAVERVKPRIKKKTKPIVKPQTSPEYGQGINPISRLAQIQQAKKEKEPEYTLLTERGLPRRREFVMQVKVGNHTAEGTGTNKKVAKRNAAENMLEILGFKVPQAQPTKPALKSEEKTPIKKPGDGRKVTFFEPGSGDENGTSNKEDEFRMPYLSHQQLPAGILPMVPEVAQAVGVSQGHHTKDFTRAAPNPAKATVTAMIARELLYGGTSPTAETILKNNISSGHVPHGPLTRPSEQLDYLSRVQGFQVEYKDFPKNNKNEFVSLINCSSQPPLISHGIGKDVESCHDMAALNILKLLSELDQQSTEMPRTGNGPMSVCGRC
UniProt Q9NP59, sequence (Q9NP59 whole entry, looked up): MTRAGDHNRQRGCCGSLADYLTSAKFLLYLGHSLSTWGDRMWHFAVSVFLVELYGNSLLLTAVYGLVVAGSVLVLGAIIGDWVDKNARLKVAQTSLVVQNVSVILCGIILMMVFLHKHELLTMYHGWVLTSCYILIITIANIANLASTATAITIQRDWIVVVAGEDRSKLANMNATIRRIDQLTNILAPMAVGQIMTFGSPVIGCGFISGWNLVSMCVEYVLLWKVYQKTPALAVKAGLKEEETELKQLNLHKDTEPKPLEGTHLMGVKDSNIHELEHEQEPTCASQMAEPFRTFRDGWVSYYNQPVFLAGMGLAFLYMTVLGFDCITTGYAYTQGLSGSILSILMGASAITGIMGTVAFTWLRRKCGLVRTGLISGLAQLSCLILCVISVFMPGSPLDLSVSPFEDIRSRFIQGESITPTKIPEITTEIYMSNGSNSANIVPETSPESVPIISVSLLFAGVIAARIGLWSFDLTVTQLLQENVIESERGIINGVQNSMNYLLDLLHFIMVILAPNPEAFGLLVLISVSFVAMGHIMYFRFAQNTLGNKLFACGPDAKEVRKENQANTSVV
UniProt O60225, sequence (O60225 whole entry, looked up): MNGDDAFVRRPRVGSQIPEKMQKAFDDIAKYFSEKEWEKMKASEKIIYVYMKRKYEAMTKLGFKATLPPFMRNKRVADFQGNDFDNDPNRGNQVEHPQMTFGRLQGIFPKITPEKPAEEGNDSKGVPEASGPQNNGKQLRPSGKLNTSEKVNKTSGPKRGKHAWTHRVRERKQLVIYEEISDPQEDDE
UniProt Q96BD0, sequence (Q96BD0 whole entry, looked up): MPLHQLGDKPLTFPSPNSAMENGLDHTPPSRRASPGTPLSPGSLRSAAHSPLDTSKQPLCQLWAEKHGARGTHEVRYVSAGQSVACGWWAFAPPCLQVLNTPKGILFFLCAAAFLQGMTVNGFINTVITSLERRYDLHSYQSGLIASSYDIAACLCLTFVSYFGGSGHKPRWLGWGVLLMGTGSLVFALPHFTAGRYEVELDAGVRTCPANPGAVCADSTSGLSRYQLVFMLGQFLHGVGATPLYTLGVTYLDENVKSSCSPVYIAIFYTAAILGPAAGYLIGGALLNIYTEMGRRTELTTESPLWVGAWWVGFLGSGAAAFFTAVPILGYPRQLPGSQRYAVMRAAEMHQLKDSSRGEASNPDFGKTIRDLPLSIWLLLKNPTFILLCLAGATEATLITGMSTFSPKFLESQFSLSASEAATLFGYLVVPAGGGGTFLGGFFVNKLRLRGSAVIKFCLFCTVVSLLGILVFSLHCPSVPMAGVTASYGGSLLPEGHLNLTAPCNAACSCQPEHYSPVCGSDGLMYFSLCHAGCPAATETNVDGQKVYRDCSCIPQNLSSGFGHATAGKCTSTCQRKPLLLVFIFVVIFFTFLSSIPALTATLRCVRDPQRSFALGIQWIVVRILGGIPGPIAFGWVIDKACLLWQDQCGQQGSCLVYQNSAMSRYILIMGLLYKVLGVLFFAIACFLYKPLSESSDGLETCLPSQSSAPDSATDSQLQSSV
UniProt P51532, sequence (P51532 whole entry, looked up): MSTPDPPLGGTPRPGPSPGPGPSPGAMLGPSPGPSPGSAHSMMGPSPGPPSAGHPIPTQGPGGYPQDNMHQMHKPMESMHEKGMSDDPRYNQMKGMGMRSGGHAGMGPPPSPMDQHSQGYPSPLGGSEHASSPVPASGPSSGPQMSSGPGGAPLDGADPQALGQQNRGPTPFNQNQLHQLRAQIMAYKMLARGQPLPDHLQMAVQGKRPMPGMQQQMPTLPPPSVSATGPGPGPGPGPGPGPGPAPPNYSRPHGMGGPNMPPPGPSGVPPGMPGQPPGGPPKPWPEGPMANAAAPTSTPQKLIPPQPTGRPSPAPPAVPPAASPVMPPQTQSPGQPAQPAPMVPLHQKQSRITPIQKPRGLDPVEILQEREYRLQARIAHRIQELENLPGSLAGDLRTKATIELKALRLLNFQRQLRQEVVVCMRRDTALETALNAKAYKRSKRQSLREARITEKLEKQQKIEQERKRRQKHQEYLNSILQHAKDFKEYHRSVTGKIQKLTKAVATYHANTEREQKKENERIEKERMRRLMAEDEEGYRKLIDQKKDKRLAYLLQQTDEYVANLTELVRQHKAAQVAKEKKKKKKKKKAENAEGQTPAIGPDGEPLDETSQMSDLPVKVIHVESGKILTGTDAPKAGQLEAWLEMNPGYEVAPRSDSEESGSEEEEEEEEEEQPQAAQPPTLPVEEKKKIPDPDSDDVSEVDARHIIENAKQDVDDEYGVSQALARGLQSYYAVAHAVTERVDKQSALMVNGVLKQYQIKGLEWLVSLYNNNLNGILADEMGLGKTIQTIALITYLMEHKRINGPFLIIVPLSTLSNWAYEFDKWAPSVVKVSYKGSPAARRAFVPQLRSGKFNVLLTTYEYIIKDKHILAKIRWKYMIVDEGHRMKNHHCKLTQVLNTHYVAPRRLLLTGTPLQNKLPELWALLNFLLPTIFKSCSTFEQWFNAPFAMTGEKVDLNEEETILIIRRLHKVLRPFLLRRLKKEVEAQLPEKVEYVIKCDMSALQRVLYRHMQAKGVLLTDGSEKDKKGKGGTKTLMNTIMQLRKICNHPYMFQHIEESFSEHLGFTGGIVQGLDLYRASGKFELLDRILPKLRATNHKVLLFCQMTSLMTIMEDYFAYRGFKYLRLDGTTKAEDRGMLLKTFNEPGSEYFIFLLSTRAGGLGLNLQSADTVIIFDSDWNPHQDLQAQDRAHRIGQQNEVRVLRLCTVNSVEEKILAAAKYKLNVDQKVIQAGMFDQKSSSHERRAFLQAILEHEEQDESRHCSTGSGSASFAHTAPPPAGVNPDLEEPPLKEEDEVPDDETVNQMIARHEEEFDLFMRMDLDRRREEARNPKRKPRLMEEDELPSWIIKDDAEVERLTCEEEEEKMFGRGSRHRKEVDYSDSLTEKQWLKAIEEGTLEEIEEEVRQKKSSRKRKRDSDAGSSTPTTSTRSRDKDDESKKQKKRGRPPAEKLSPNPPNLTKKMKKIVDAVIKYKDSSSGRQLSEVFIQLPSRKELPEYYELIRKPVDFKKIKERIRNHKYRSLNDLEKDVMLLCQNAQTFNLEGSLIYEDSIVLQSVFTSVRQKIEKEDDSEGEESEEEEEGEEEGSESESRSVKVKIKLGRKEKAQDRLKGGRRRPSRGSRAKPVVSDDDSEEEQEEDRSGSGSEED

These targets were tested with Cc1ccc(NC(=O)c2ccc(CN3CC[C@H](N(C)C)C3)c(C(F)(F)F)c2)cc1Nc1nccc(-c2cncnc2)n1 [bafetinib] (assay: log2 fold change, soluble protein after heating vs DMSO (PISA); higher = thermal stabilisation; K562 lysate, 10 uM; active = over 0.2 and 3.5 SD of the protein, either way, in both replicates (recomputed)).
Outline: (§1)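 Values give the log-two fold change in thermal stability against solvent controls, from duplicates. Crude K562 extract at 1 mg/mL protein, made by dounce homogenisation in PBS pH 7.4 with 1 mM MgCl2, was treated with 10 μM compound for 30 min. After 3 min heating across 48°C-58°C, aliquots were pooled, adjusted to 0.5% NP-40 at 4°C and centrifuged at 21,000xg for 90 min. The supernatant was measured by TMTpro 16plex LC-MS/MS with channel sums equalised.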
SNAPC2 (UniProt Q13487) was tested, and the log2 fold change was -0.537 (inactive).
SMC4 (UniProt C9JJ64) was tested, and the log2 fold change was -0.251 (inactive).
With SSX5 isoform 2 (UniProt O60225) the log2 fold change was -0.04 (inactive).
For STAU1 isoform 3 (UniProt O95793), the log2 fold change was -0.086 (inactive).
For SYK (UniProt P43405), the log2 fold change was -0.236 (inactive).
With SRC isoform 2 (UniProt P12931) the log2 fold change was -0.153 (inactive).
For SLU7 (UniProt O95391), the log2 fold change was -0.267 (inactive).
With SZT2 (UniProt Q5T011) the log2 fold change was -0.214 (inactive).
SPAG1 (UniProt Q07617) was tested, and the log2 fold change was -0.265 (inactive).
For SLCO4A1 (UniProt Q96BD0), the log2 fold change was -0.334 (inactive).

Each target was assayed with Cc1cccc(CC(=O)N2CCc3c2ccc(-c2cn(C)c4ncnc(N)c24)c3F)n1 in the same assay as above.
Outline: as §1
For STK17A (UniProt Q9UEE5), the log2 fold change was -0.197 (inactive).
With SNAPC2 (UniProt Q13487) the log2 fold change was -0.033 (inactive).
STAR (UniProt P49675) was tested, and the log2 fold change was 0.142 (inactive).
For SMARCA4 isoform 4 (UniProt P51532), the log2 fold change was -0.012 (inactive).
With SLC41A1 (UniProt Q8IVJ1) the log2 fold change was 0.113 (inactive).
SSX5 isoform 2 (UniProt O60225) was tested, and the log2 fold change was 0.183 (inactive).
In the case of STAU1 isoform 3 (UniProt O95793), the log2 fold change is reported as 0.078 (inactive).
In the case of SYK (UniProt P43405), the log2 fold change is reported as 0.261 (inactive).
With SRC isoform 2 (UniProt P12931) the log2 fold change was -0.015 (inactive).
For SIN3B (UniProt O75182), the log2 fold change was -0.611 (inactive).
In the case of SKP2 (UniProt Q13309), the log2 fold change is reported as 0.104 (inactive).
SLU7 (UniProt O95391) was tested, and the log2 fold change was 0.367 (active).
SZT2 (UniProt Q5T011) was tested, and the log2 fold change was 0.22 (inactive).
For SLC40A1 (UniProt Q9NP59), the log2 fold change was 0.018 (inactive).
In the case of SHC1 (UniProt P29353), the log2 fold change is reported as 0.009 (inactive).
With SLC25A36 (UniProt Q96CQ1) the log2 fold change was -0.006 (inactive).
With SMPD2 (UniProt O60906) the log2 fold change was 0.03 (inactive).
For SLC35A3 isoform 2 (UniProt Q9Y2D2), the log2 fold change was 0.332 (inactive).
For SNAP23 isoform 2 (UniProt O00161), the log2 fold change was -0.163 (inactive).
With SHB (UniProt Q15464) the log2 fold change was -0.129 (inactive).
In the case of SLCO4A1 (UniProt Q96BD0), the log2 fold change is reported as 0.012 (inactive).
TAF11 (UniProt Q15544) was tested, and the log2 fold change was 0 (inactive).

Each target was assayed with Cc1cn(-c2cc(NC(=O)c3ccc(C)c(Nc4nccc(-c5cccnc5)n4)c3)cc(C(F)(F)F)c2)cn1 [nilotinib] in the same assay as above.
Outline: as §1
With STK17A (UniProt Q9UEE5) the log2 fold change was 0.076 (inactive).
In the case of SNRPD2 (UniProt K7EJB5), the log2 fold change is reported as -0.081 (inactive).
With SNAPC2 (UniProt Q13487) the log2 fold change was 0.066 (inactive).
For STAR (UniProt P49675), the log2 fold change was 0.037 (inactive).
With TAOK2 isoform 2 (UniProt Q9UL54) the log2 fold change was 0.109 (inactive).
In the case of SMARCA4 isoform 4 (UniProt P51532), the log2 fold change is reported as -0.244 (inactive).
In the case of SLC41A1 (UniProt Q8IVJ1), the log2 fold change is reported as -0.009 (inactive).
In the case of SSX5 isoform 2 (UniProt O60225), the log2 fold change is reported as 0.008 (inactive).
In the case of STAU1 isoform 3 (UniProt O95793), the log2 fold change is reported as -0.051 (inactive).
For SYK (UniProt P43405), the log2 fold change was 0.02 (inactive).
With SIN3B (UniProt O75182) the log2 fold change was 1.42 (active).
SKP2 (UniProt Q13309) was tested, and the log2 fold change was 0.047 (inactive).
For SLU7 (UniProt O95391), the log2 fold change was -0.052 (inactive).
For SZT2 (UniProt Q5T011), the log2 fold change was -0.03 (inactive).
For SLC40A1 (UniProt Q9NP59), the log2 fold change was 0.009 (inactive).
In the case of SNIP1 (UniProt Q8TAD8), the log2 fold change is reported as -0.1 (inactive).
With SLC25A36 (UniProt Q96CQ1) the log2 fold change was 0.081 (inactive).
STK38L (UniProt Q9Y2H1) was tested, and the log2 fold change was -0.08 (inactive).
SLC35A3 isoform 2 (UniProt Q9Y2D2) was tested, and the log2 fold change was 0.02 (inactive).
SNAP23 isoform 2 (UniProt O00161) was tested, and the log2 fold change was 0.011 (inactive).
SLCO4A1 (UniProt Q96BD0) was tested, and the log2 fold change was -0.006 (inactive).
For STK17B (UniProt O94768), the log2 fold change was -0.006 (inactive).
With TAF11 (UniProt Q15544) the log2 fold change was 0.05 (inactive).

What follows are targets tested with Cc1nc(Nc2n[nH]c3c2CN(C(=O)N[C@H](CN(C)C)c2ccccc2)C3(C)C)c2sccc2n1 in the same assay as above.
Outline: as §1
With STK17A (UniProt Q9UEE5) the log2 fold change was 0.188 (inactive).
SNRPD2 (UniProt K7EJB5) was tested, and the log2 fold change was 0.005 (inactive).
SNAPC2 (UniProt Q13487) was tested, and the log2 fold change was 0 (inactive).
For STAR (UniProt P49675), the log2 fold change was -0.092 (inactive).
TAOK2 isoform 2 (UniProt Q9UL54) was tested, and the log2 fold change was 0.013 (inactive).
In the case of SMARCA4 isoform 4 (UniProt P51532), the log2 fold change is reported as -0.219 (inactive).
SLC41A1 (UniProt Q8IVJ1) was tested, and the log2 fold change was 0.012 (inactive).
For SSX5 isoform 2 (UniProt O60225), the log2 fold change was -0.018 (inactive).
In the case of STAU1 isoform 3 (UniProt O95793), the log2 fold change is reported as -0.024 (inactive).
In the case of SYK (UniProt P43405), the log2 fold change is reported as -0.031 (inactive).
In the case of SIN3B (UniProt O75182), the log2 fold change is reported as -0.15 (inactive).
For SKP2 (UniProt Q13309), the log2 fold change was -0.044 (inactive).
SLU7 (UniProt O95391) was tested, and the log2 fold change was 0.045 (inactive).
In the case of SZT2 (UniProt Q5T011), the log2 fold change is reported as 0.434 (inactive).
With SLC40A1 (UniProt Q9NP59) the log2 fold change was 0.131 (inactive).
In the case of SNIP1 (UniProt Q8TAD8), the log2 fold change is reported as 0.037 (inactive).
SLC25A36 (UniProt Q96CQ1) was tested, and the log2 fold change was -0.007 (inactive).
In the case of STK38L (UniProt Q9Y2H1), the log2 fold change is reported as 0.68 (active).
With SLC35A3 isoform 2 (UniProt Q9Y2D2) the log2 fold change was -0.001 (inactive).
SNAP23 isoform 2 (UniProt O00161) was tested, and the log2 fold change was -0.041 (inactive).
In the case of SLCO4A1 (UniProt Q96BD0), the log2 fold change is reported as 0.044 (inactive).
STK17B (UniProt O94768) was tested, and the log2 fold change was -0.022 (inactive).
For TAF11 (UniProt Q15544), the log2 fold change was -0.049 (inactive).
